Assay outcomes deposited in PubChem by National Center for Advancing Translational Sciences (NCATS).
Sfp PPTase inh – qHTS Assay for Inhibitors of Bacillus subtilis Sfp phosphopantetheinyl transferase (PPTase) | AID 1490, 2009 | Potency, µM, for inactives: largest response in the series, negative = inhibition, most hits filed as inhibitors | hit rate 3.5% among 310,000 | 4'-phosphopantetheinyl transferase ffp (Bacillus subtilis), Q9F4F7 | Biochemical Sfp PPTase activity, qHTS;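 note: the enzyme is Sfp with the accession as filed and its product quenches rhodamine fluorescence; potency is the fitted concentration of half-maximal effect; 0% = enzyme reaction without inhibitor and -100% = no enzyme wells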
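Reaction rates are the 30-min fluorescence difference (ex 525, em 598 nm) in wells containing 15 nM Sfp, 5 uM rhodamine-CoA and 12.5 uM BHQ-2-YbbR at pH 7.6 with 10 mM MgCl2.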
KAT2A inh – qHTS Assay for Inhibitors of GCN5L2; Histone acetyltransferase KAT2A (Homo sapiens), Q92830; GCN5L2 HAT assay, ThioGlo1 CoA-SH fluorescence; Potency, µM (series often up to 58.9 µM), for inactives: top-dose activity change, negative = inhibition, actives largely listed as inhibitors; hit rate 0.21% among 390,000; note: potency is the fitted concentration of half-maximal effect; % is set by controls: 0 for no effect and ±100 for the full control effect
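Titration-based screen in which CoA formation is detected via maleimide probe ThioGlo1 (50uM) turning fluorescent on thiol reaction; substrates H3(1-25) 75uM and acetyl-CoA 70uM, GCN5L2 20nM, 20 min incubation at room temperature.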
GLS inhibitor – qHTS for Inhibitors of Glutaminase (GLS). Glutaminase kidney isoform, mitochondrial (Homo sapiens), O94925. GLS enzymatic activity, qHTS titration. Potency, µM (titrated, usually from 45.5 µM), without a hit: top-dose activity change, negative = inhibition, actives largely listed as inhibitors. hit rate 0.21% among 410,000. AID 624170, 2012; note: potency is the fitted concentration of half-maximal effect; % is set by controls: 0 for no effect and ±100 for the full control effect
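Compounds were pin-transferred onto hKGA, after which L-glutamine (1 mM solution) and a detection mix of glutamate oxidase, HRP and Amplex Red were added. Initial and 30 min RT fluorescence reads were collected.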
TrxR1 inh – qHTS Assay for Inhibitors of Mammalian Selenoprotein Thioredoxin Reductase 1 (TrxR1): qHTS; AID 588453, 2011; hit rate 1% among 390,000; recombinant rTrxR1, NADPH fluorescence consumption, selenite substrate; Potency, µM (top dose mostly 114 µM), for inactives: at the highest dose activity change, negative = inhibition, usual class: inhibitors; note: potency is the fitted concentration of half-maximal effect; % is set by controls: 0 for no effect and ±100 for the full control effect; nearly all actives have a fitted effect of over 65% in size
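Rat TrxR1 (90 nM in the dispensed reagent) was pre-reduced with 400 uM NADPH for 5 min at room temperature, then incubated with compound for 15 min. After 400 uM selenite was added, NADPH fluorescence (Ex 340/Em 450 nm) was followed for 8 min.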
TrxR1 substrate – qHTS Assay for Substrates of Mammalian Selenoprotein Thioredoxin Reductase 1 (TrxR1): qHTS | hit rate 0.01% among 390,000 | purified TrxR1 substrate turnover, NADPH consumption readout | Potency, µM (top dose mostly 114 µM), for inactives: at the top dose activity change, negative = substrate turnover | Thioredoxin reductase 1, cytoplasmic (Rattus norvegicus), O89049; note: potency is the fitted concentration of half-maximal effect; % is set by controls: 0 for no effect and ±100 for the full control effect; nearly all actives have a fitted effect of over 50% in size
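Rat TrxR1, dispensed at 90 nM, was prereduced with 400 uM NADPH (final) for 5 min at ~22 deg C, then incubated with compound 15 min before 400 uM selenite. A first-read NADPH fluorescence drop versus no-compound background flagged substrates.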
VDR inhibitor – Inhibitors of the vitamin D receptor (VDR): qHTS; Vitamin D3 receptor (Homo sapiens), P11473; VDR-SRC2-3 peptide fluorescence polarization, 2 h; Potency, µM, without a hit: max response, negative = inhibition, most hits filed as inhibitors; hit rate 0.93% among 400,000; AID 504847, 2011; note: potency is the fitted concentration of half-maximal effect; % is set by controls: 0 for no effect and ±100 for the full control effect
Target sequence (P11473 whole entry, looked up): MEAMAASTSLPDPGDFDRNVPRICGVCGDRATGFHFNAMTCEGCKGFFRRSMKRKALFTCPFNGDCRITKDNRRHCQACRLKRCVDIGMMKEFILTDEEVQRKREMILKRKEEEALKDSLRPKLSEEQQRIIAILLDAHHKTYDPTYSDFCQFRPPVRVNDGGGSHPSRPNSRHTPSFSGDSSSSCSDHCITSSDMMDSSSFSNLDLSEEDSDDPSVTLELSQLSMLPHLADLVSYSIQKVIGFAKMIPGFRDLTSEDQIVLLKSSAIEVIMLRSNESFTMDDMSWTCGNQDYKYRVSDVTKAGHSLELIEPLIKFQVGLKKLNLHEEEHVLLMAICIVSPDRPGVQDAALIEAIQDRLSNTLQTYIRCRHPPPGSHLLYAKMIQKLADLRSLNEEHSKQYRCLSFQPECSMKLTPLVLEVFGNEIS
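Reagent solutions, kept cold and dark, are dispensed first; compounds are then pinned in at 23 nl, plates briefly spun, and incubated 2 h at ambient temperature. Inhibition of VDR–SRC2-3 peptide binding is read by fluorescence polarization.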
USP1 UbRho – Inhibitors of USP1/UAF1: Hit Validation in Primary Assay; AID 540327, 2011; Ub-Rhodamine cleavage, fluorescence kinetic read; hit rate 50% among 50; shares compounds with VDR inhibitor; Potency, µM (titrated, usually from 56.8 µM), for inactives: at the top dose activity change, negative = inhibition, hits mostly inhibitors
VDR inh confirm – qHTS for Inhibitors of the vitamin D receptor (VDR): Hit Validation in Primary Screen. shares compounds with VDR inhibitor. Potency, µM, actives largely listed as inhibitors. hit rate 89% among 840. VDR-coactivator inhibition assay, qHTS confirmation. AID 602199, 2012; note: potency is the fitted concentration of half-maximal effect
VDR FP fluor – qHTS for Inhibitors of the vitamin D receptor (VDR): Hit Validation using a Fluorescein Assay. VDR-coactivator binding, fluorescein fluorescence polarization. Potency, µM (titrated, usually from 57.1 µM), for the others: at the top dose activity change, negative = inhibition, actives largely listed as inhibitors. shares compounds with VDR inhibitor. hit rate 48% among 840. AID 602200, 2012; note: potency is the fitted concentration of half-maximal effect
VDR bla reporter – qHTS for Inhibitors of the vitamin D receptor (VDR): Hit Validation using a Beta-Lactamase Assay | shares compounds with VDR inhibitor | VDR beta-lactamase reporter cells, FRET ratio; cells co-treated with VDR agonist LG190178 | Potency, µM (series often up to 46.1 µM), for the others: at the top dose activity change, negative = inhibition, usual class: inhibitors | hit rate 23% among 840 | AID 602202, 2012; note: potency is the fitted concentration of half-maximal effect; % is set by controls: 0 for no effect and ±100 for the full control effect
VDR viability – qHTS for Inhibitors of the vitamin D receptor (VDR): Hit Validation using a Cytotoxicity Assay | shares compounds with VDR inhibitor | cytotoxicity counter-screen, cell viability, qHTS | Potency, µM (doses to about 48.3 µM), inactives show at the highest dose activity change, negative = cytotoxicity, usual class: cytotoxic | hit rate 18% among 840 | AID 602204, 2012;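 note: potency is the fitted concentration of half-maximal effect; plate controls were DMSO for no effect and high-concentration cycloheximide for full effect; nearly all actives have a fitted effect of over 75% in size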
An asterisk follows results filed as active; ? = inconclusive; nt = no result given; [ ] = another dose, or the depositor's remark. Sampled rows, rich in hits. Any-hit rate of the full collection: about 3.8%. Calls come from the whole dose curve; as a rule, active = well fitted curve in the direction sought with a large enough effect; inconclusive = small, poorly fitted or top-dose-only effect, or another doubt; inactive = no such curve, though single readings can be large; an effect the other way counts as inactive or inconclusive.

SMILES	Sfp PPTase inh	KAT2A inh	GLS inhibitor	TrxR1 inh	TrxR1 substrate	VDR inhibitor	VDR inh confirm	VDR FP fluor	VDR bla reporter	VDR viability	others
COC(=O)C1=C(c2ccc(F)cc2OCc2ccccc2)C[C@@H]2CC[C@H]1N2C(=O)NCc1ccc(Br)cc1	nt	-9%	-1%	10%	-2%	?	nt	nt	nt	nt
O=C(/C=C/c1ccccc1)c1c(O)n(CCc2ccccc2)c(=O)[nH]c1=O	8%	-6%	0%	?	-15%	?	2*	?	18µM*	22%
COc1ccc2[nH]cc(CCN(C(C)C)C(C)C)c2c1	nt	nt	42%[99.4 µM]	nt	nt	nt	nt	nt	nt	nt
COc1cc2c(cc1O)[C@H]1Cc3ccc(OC)c(O)c3CN1CC2	9%	-59%[21.4 µM]	nt	nt	nt	-11%	nt	nt	nt	nt	USP1 UbRho=?
Nc1ccc2c(c1)Cc1ccccc1-2	4%	2%	3%	-1%	8%	-20%	nt	nt	nt	nt
COC(=O)C1=Nc2ccccc2/C1=C\c1c(O)n(-c2ccc(Br)cc2)c(=O)[nH]c1=O	45µM*	-23%	?	?	-7%	79µM*	21*	?	30%	-9%
O=S(=O)(/C(=C/c1ccc(C(F)(F)F)cc1)c1nc2ccccc2[nH]1)c1ccccc1	-19%	-1%	-3%	?	10%[57.1 µM]	16µM*	3.8*	?	2.3µM*	8.2µM*
Cc1cc(/C=C2\C(=O)NC(=O)N(Cc3ccccc3)C2=O)c(C)n1C1CC1	-7%	-7%	2%	13%[57.1 µM]	5%[57.1 µM]	2%	nt	nt	nt	nt
CN1C(=O)C(=Cc2ccccc2OS(=O)(=O)c2ccccc2)C(=O)N(C)C1=O	35µM*	-3%	35%	28µM*	-2%	25µM*	27*	11µM*	20%	-13%
O=C1NC(=S)NC(=O)C1=Cc1cccn1-c1ccc(O)cc1	18µM*	?	13%	20µM*	1%	25µM*	8.4*	?	?	?
CC1=CC2/C=C(\C)CCC(O)C(O)/C=C/C(=O)C23C(=O)NC(CC(C)C)C3C1C (configuration not stated)	16µM*	-2%	-2%	16µM*	12%[57.1 µM]	22µM*	17*	?	7.3µM*	15µM*
N#CC(C#N)=NNc1ccc(-n2ccc(C(F)(F)F)n2)cc1	-4%	?	12%	20µM*	-6%	20µM*	3*	?	?	?
Clc1ccc2c(c1)CCc1cccnc1C2=C1CCNCC1	-21%	19%	-20%	nt	nt	?	nt	nt	nt	nt
Cc1cc(Cl)ccc1C(=O)C1CCCN(Cc2ccon2)C1 (configuration not stated)	14%	1%	1%	8%	-2%	-1%	nt	nt	nt	nt
C[C@@]12C(=O)OC(=O)[C@@]1(C)C1CCC2O1	-9%	16%	nt	nt	nt	-9%	nt	nt	nt	nt
CC(C)n1c(O)c(C2c3cc(Cl)ccc3Oc3[nH]c(=O)n(C(C)C)c(=O)c32)c(=O)[nH]c1=O (configuration not stated)	28µM*	28µM*	?	-47%	8%[57.1 µM]	8.9µM*	4.2*	?	5.2µM*	?
O=C1NC(=O)N(c2ccccc2)C(=O)/C1=C\c1ccccc1[N+](=O)[O-]	22µM*	-3%	-17%	?	9%[57.1 µM]	45µM*	21*	28µM*	24%	6%
O=c1nc(/C=C/c2ccc(Cl)cc2Cl)cc(C(F)(F)F)[nH]1	-17%	-23%	-5%	-15%	10%[2.29 µM]	10µM*	7.5*	3.2µM*	?	37%
CCC1C=CC=CC[C@H](C)[C@@H](O)[C@](C)(O)C(=O)[C@@H](C)[C@H](O)[C@@H](C)C(=O)[C@H](C)[C@@H](O)[C@H](C)C=CC(=O)OC2[C@@H](C)C(CC1)OC1(CC[C@@H](C)C(C[C@H](C)O)O1)[C@@H]2C (some centres not stated)	nt	-15%	nt	nt	nt	nt	nt	nt	nt	nt
CN1CC[C@]2(C)c3cc(O)ccc3N(C)[C@@H]12	-24%	8%[21.4 µM]	nt	nt	nt	?	nt	nt	nt	nt	USP1 UbRho=?
O=C(O)CCn1cc(C=C2C(=O)NC(=S)NC2=O)c(-c2ccccc2)n1	14µM*	-4%	?	?	5%[57.1 µM]	10µM*	21*	?	15%	38%
Cc1ccc(N)c(C(=O)c2ccccc2)c1	5%	?	19%	13%[57.1 µM]	7%	13%	nt	nt	nt	nt
COc1ccc(-n2c(/C=C/c3ccc(O)c(OC)c3)nc3ccccc3c2=O)cc1	1%	-14%	-1%	9%	2%	-16%	nt	nt	nt	nt
CCC(C)n1c(O)c(C=NCc2cccnc2)c(=O)[nH]c1=S (configuration not stated)	0%	1%	8%	-19%	-16%	0%	nt	nt	nt	nt
N#CCCn1cc(C(=O)NCc2ccccc2)c(-c2ccccc2)n1	7%	3%	6%	12%[57.1 µM]	10%[57.1 µM]	10%	nt	nt	nt	nt
